Most compounds without a hit are left out; they make up all but 12% or so of the library.
Sfp inh = qHTS Assay for Inhibitors of Bacillus subtilis Sfp phosphopantetheinyl transferase (PPTase); Biochemical Sfp PPTase activity, qHTS; Potency, µM, without a hit: largest response in the series, negative = inhibition, hits mostly inhibitors; actives 3.5% (n = 310,000);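 note: the enzyme is Sfp with the accession as filed and its product quenches rhodamine fluorescence; 0% = enzyme reaction without inhibitor and -100% = no enzyme wells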
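Buffer: 50 mM Hepes-Na pH 7.6, 10 mM MgCl2, 0.01% Nonidet P-40, 0.01% BSA. Enzyme 15 nM, pre-exposed to compound 15 min; substrates then added and fluorescence change tracked over 30 min.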
G9a inh = qHTS Assay for Inhibitors of Histone Lysine Methyltransferase G9a | Potency, µM (top dose mostly 102 µM), without a hit: at the highest dose activity, negative = inhibition, usual class: inhibitors | G9a H3K9 monomethylation, AlphaScreen, 2 h | Histone-lysine N-methyltransferase EHMT2 (Homo sapiens), Q96KQ7 | actives 8.8% (n = 350,000); note: % is set by controls: 0 for no effect and ±100 for the full control effect; nearly all actives have a fitted effect of over 75% in size
Target sequence (Q96KQ7 913-1193 limits assumed): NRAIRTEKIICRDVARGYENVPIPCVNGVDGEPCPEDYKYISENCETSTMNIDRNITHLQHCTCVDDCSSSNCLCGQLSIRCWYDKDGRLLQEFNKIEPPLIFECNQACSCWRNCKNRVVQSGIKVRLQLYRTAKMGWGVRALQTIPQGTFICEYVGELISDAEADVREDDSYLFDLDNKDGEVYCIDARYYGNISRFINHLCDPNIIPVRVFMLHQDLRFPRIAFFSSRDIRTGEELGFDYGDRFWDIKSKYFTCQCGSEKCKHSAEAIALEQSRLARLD
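G9a (20 nM) was preincubated 15 min with compound, then reacted 2 h at room temperature with 500 nM biotin-H3K9 peptide and 20 µM SAM. Monomethyl-H3K9 detected by AlphaScreen using anti-H3K9me1 antibody.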
HP1b binding inh = HTS for Inhibitors of HP1-beta Chromodomain Interactions with Methylated Histone Tails; AlphaScreen HP1-beta / biotin-H3K9me3 peptide binding; Chromobox protein homolog 1 (Homo sapiens), P83916; Potency, µM (titrated, usually from 114 µM), without a hit: at the top dose activity change, negative = inhibition, most hits filed as inhibitors; actives 0.56% (n = 390,000); AID 540317, 2011; note: nearly all actives have a fitted effect of over 70% in size
Target sequence (P83916 whole entry, looked up): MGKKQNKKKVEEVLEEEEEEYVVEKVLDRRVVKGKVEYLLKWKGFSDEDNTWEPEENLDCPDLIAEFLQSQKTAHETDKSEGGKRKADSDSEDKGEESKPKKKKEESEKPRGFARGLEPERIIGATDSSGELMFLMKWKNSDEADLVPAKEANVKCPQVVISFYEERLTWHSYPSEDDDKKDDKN
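AlphaScreen: HP1-beta (50 nM) preformed 30 min with biotin-H3(1-18)K9me3 peptide (50 nM) in PBS pH 7.4, 0.01% Tween-20. Compound added for 30 min at RT, then streptavidin donor/nickel chelate acceptor beads (10 ug/mL) for 30 min.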
L3MBTL1 inh = qHTS Assay for the Inhibitors of L3MBTL1 | AlphaScreen L3MBTL1–H3K9me1 peptide binding | Potency, µM (doses to about 57.1 µM), without a hit: at the highest dose activity, negative = inhibition, usual class: inhibitors | actives 0.66% (n = 230,000) | AID 485360, 2010; note: % is set by controls: 0 for no effect and ±100 for the full control effect; nearly all actives have a fitted effect of over 60% in size
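L3MBTL1 50 nM + b-AHA-H3(1-15)K9me1 75 nM, 30 min RT; compound added, 30 min RT; streptavidin donor/Ni-chelate acceptor beads 10 ug/mL each final, 30 min RT dark; AlphaScreen read.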
BAZ2B inh = qHTS Assay for Inhibitors of BAZ2B. AID 504333, 2011. Potency, µM (highest dose often 114 µM), for the others: at the highest dose activity change, negative = inhibition, usual class: inhibitors. AlphaScreen BAZ2B-H3K14Ac peptide displacement. actives 4.4% (n = 360,000). Bromodomain adjacent to zinc finger domain protein 2B (Homo sapiens), Q9UIF8; note: % is set by controls: 0 for no effect and ±100 for the full control effect; nearly all actives have a fitted effect of over 60% in size
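AlphaScreen displacement: compounds (up to 110uM) incubated 30 min at room temperature with a preformed 50 nM BAZ2B/50 nM biotinylated H3K14Ac peptide complex in PBS pH 7.4 with Tween-20. Donor and acceptor beads at 10 ug/mL final added, 20 min light-protected before reading.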
JMJD2A Tudor inh = qHTS Assay for Inhibitors of JMJD2A-Tudor Domain. Lysine-specific demethylase 4A (Homo sapiens), O75164. AlphaScreen JMJD2A-Tudor / H3K4me3 peptide binding. Potency, µM (top dose mostly 114 µM), for the others: top-dose activity change, negative = inhibition, hits mostly inhibitors. actives 4.4% (n = 390,000); note: % is set by controls: 0 for no effect and ±100 for the full control effect; nearly all actives have a fitted effect of over 50% in size
Numbers without * were called inactive; ? = inconclusive; / = no result shown; ! = not active in a repeat; [ ] = dose if it differs, or a comment. Calls come from the whole dose curve; as a rule, active = well fitted curve in the direction sought with a large enough effect; inconclusive = small, poorly fitted or top-dose-only effect, or another doubt; inactive = no such curve, though single readings can be large; an effect the other way counts as inactive or inconclusive. Potency is the fitted concentration of half-maximal effect.

SMILES | Sfp inh | G9a inh | HP1b binding inh | L3MBTL1 inh | BAZ2B inh | JMJD2A Tudor inh
COc1ccc(S(=O)(=O)N2CCOCC2)cc1NC(=O)Cc1coc2cc(C)c(C)cc12 | 1% | 50µM* | 27% | / | -15% | -17%
O=C(Oc1coc(CSc2ncccn2)cc1=O)c1ccco1 | 89µM* | -7% | 43% | / | / | -8%
NC(=O)c1ccc(NC(=O)COC(=O)CC23CC4CC(CC(Br)(C4)C2)C3)cc1 | / | / | 23% | 3% | / | -21%
COc1ccccc1-c1ccc(/C=C2/C=C(CC(C)C)OC2=O)o1 | 50µM* | 10µM* | ? | ? | 40µM* | ?
O=C(OCC(=O)c1ccc(Cl)cc1Cl)c1ccc2c(c1)C(=O)N(c1cccc3ncccc13)C2=O | ? | -47% | -5% | 0% | -5% | -23%
O=C(COc1ccccc1C(=O)N/N=C\c1ccc(O)c(O)c1)N/N=C/c1ccc(O)c(O)c1 | ? | ? | 7.9µM* | 1.6µM* | 1.6µM* | 2.2µM*
CCOC(=O)c1c(S(=O)(=O)N2CCCC(C(=O)NCc3cccc(OC)c3)C2)c(C)n(C)c1C (stereo unspecified) | / | 8%[59 µM] | 21% | / | -1% | ?
O=C1NC(=O)C(=Cc2ccco2)S1 | / | / | 19% | / | / | -12%
COc1cccc(C(=O)NNC(=O)Cc2csc(N)n2)c1 | 56µM* | 11% | 33% | 4% | 4% | -1%
COc1cc(OC)c(Nc2cc(C)nc3ncnn23)cc1Cl | / | 11µM* | 17% | / | -3% | -17%
CC[C@@H]1CC=C[C@H]2[C@H]1C(=O)N(Cc1ccccc1)[C@H]2c1ccc(OC)c(Cl)c1 | -13% | 8%[59 µM] | 52% | / | 5% | 1%
COC(=O)c1ccc(=O)c2nc3/c(=C/O)c(O)cc(=O)c3[nH]c12 | ? | 0.79µM* | -69% | / | 0.71µM* | 0.63µM*
COc1cc(-c2nnc(SCC(=O)c3ccccc3)o2)cc(OC)c1OC | 9% | -40% | 5% | -6% | -6% | -14%
c1cnc2ccc(-c3ccc4ncccc4c3)cc2c1 | 10% | 22%[0.501 µM] | 38% | -2%[2.29 µM] | 0% | -26%
NC(=S)NN=C1CCC2(CCCCC2)CC1 | / | / | 18% | / | / | -16%
Cc1ccc(-c2cc(C(=O)NC3=NCCS3)c3cc(Br)ccc3n2)o1 | -92% | ? | / | 32µM* | 14% | /
COc1ccc(N2CCN(C(=O)CCC(=O)N3CC(C)Oc4ccc(C)cc43)CC2)cc1 (stereo unspecified) | 4% | 45µM* | -19% | 2% | 40µM* | ?
O=C(NCCn1c(C(F)(F)F)nc2cc(C(F)(F)F)ccc21)[C@H]1CCCN1c1nc(CN2CCCCC2)cs1 | -4% | 71µM* | 33% | -1% | -30% | -28%
CCOC(=O)C1CCN(Cc2ccccc2C(F)(F)F)CC1 | -20% | 16µM* | ? | 13% | 79µM* | 2.8µM*
CCCSc1nc2cc(C)c(C)cc2n1CC(O)CO (stereo unspecified) | 9% | 4% | 21% | 5% | -3% | -12%
O=C(Cn1c(=O)n2nc(-c3ccccc3)nc2c2ccccc21)Nc1ccccc1C(F)(F)F | / | ? | 27% | / | -1% | -16%
S=c1[nH]nc(-c2ccccc2)n1/N=C/c1ccc(-c2ccccc2Cl)o1 | ? | ? | -15% | -11% | -13% | ?
O=C(COc1ccccc1[N+](=O)[O-])N/N=C/c1ccc(O)c([N+](=O)[O-])c1 | -4% | 50µM* | ? | -23% | -20% | -20%
Cc1cccc(OCC(=O)Nc2ccc(N3CCCC3)cc2)c1C | ? | 28µM* | -23% | -12% | / | ?
CCCn1c(SCC(=O)NCc2ccc(F)cc2)n[nH]c1=O | 20% | 2% | -14% | 3% | -13% | 45µM*
SMILES | Sfp inh | G9a inh | HP1b binding inh | L3MBTL1 inh | BAZ2B inh | JMJD2A Tudor inh
O=[N+]([O-])c1ccc(S(=O)(=O)CC(CN2CCOCC2)N2CCOCC2)cc1 (stereo unspecified) | ? | 56µM* | 30% | -9% | 14% | -5%
COc1ccc(/C=C2\C(=N)N3N=C(CC(=O)N4CCOCC4)SC3=NC2=O)cc1 | 9% | 16%[59 µM] | 5% | / | ? | -2%
COc1ccc(CN2CSC(=S)N(Cc3ccc(OC)cc3)C2)cc1 | 1% | -5% | 64% | 5% | 2% | 1%
O=C(OCc1cc(=O)n2c(n1)sc1ccccc12)c1cccc(O)c1 | -10% | -4%[59 µM] | ? | ? | -45% | 35µM*
Cc1coc2c1c(C)cc1oc(=O)c(CC(=O)NCCCCCC(=O)O)c(C)c12 | 11% | 26% | 58% | / | 4% | -23%
Cc1ccc(-c2[nH]ncc2CNCCc2cnn(-c3ccccc3)c2)cc1C | 79µM* | -35% | 5% | -12% | -39% | -23%
Cc1nc2sc(C(N)=O)c(N)c2c(C)c1CC(=O)c1ccccc1 | -15% | 14µM* | 56% | / | ? | -12%
O=C(Nc1ccc2nc(SCC(=O)N3CCOCC3)sc2c1)c1ccccc1Cl | / | 1%[59 µM] | 30% | / | -14% | -10%
Cc1ccc(C)c(NC(=O)C[n+]2ccccc2)c1 | 5% | -6% | 28% | 4% | -4% | -8%
Cc1cc(/C=C/c2ccc3cc(N(C)C)ccc3[n+]2C)c(C)n1-c1ccccc1 | -27% | / | / | / | / | /
CCCCn1c(C)cc(C)c(S(=O)(=O)c2ccccc2C)c1=O | 11% | 61%[59 µM] | 126% | / | 40% | 52%
COc1ccc([N+](=O)[O-])cc1NC(=S)NC(C)=O | 14% | 29%[12.7 µM] | 21% | -5% | -9% | ?
CCOc1ccc(C(=O)CN2CCN(S(=O)(=O)c3ccc(OC)cc3)CC2)cc1 | 8% | 13µM* | 50% | 6% | -1% | -32%
Cn1c(N)c(C(=O)CSc2n[nH]c(-c3ccccc3)n2)c(=O)n(C)c1=O | / | 5%[12.7 µM] | 25% | 0% | 8% | -24%
CCN(CC)c1ncnc2sc(C(=O)N3CCN(c4ccc(OC)cc4)CC3)c(C)c12 | -10% | 14µM* | -8% | 5% | -2% | ?
Cc1ccc(NS(=O)(=O)c2ccc3[nH]c4c(c3c2)CCCCC4)cc1 | / | 14µM* | -19% | / | -31%[57.1 µM] | ?
COc1ccc(NC(=O)CN(c2ccc(C)cc2)S(=O)(=O)c2cccs2)cc1 | / | 11%[59 µM] | 42% | / | / | 4%
COCC(C)n1c(SCC(=O)Nc2oc(C)c3c(C)n[nH]c(=O)c23)nc2ccccc2c1=O (stereo unspecified) | 9% | / | 9% | / | -12% | -8%
CCOc1ccccc1NC(=O)c1nc(S(=O)(=O)Cc2cccc(C)c2)ncc1Cl | -3% | 56µM*! | 29% | / | -30% | ?
O=c1c2cc3c(cc2nc2sc(Nc4cccc([N+](=O)[O-])c4)nn12)OCO3 | / | 1.4µM* | 43% | / | ? | -18%

Source: PubChem BioAssay
